Screens: PubChem BioAssay, National Center for Advancing Translational Sciences (NCATS)
This is a sample that favours compounds with a hit; in the whole collection about 21% have one here.
NS1 inh = qHTS Assay for Inhibitors of Influenza NS1 Protein Function; hit rate 0.4% among 270,000; Potency, µM (top dose mostly 46.1 µM), inactives show at the top dose activity, positive = more growth; further: potency means the concentration at half of the fitted maximal effect; actives are rising curves; nearly all actives have a fitted effect of over 50% in size
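Read-out: OD600 growth recovery of NS1-expressing budding yeast. Cells grown overnight at 30C in -URA glucose medium, washed, resuspended and diluted 1:100 in 2% galactose assay medium, pH 6.0. Same strain lacking NS1 served as positive control.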
Shiga inhibitor = A qHTS for Small Molecule Inhibitors of Shiga Toxin | Vero cells, Shiga toxin protein synthesis inhibition reporter | inhibition, % at 38.7 µM | hit rate 9.2% among 290,000; in the data active means inhibition mostly above about 28%, no sharp cut-off; inactive means mostly below about 43%; further: 0% is about no effect
Pf growth 96h = Primary qHTS for delayed death inhibitors of the malarial parasite plastid, 96 hour incubation; P. falciparum luciferase reporter growth, 96 h; Potency, µM (doses to about 28.7 µM), without a hit: at the highest dose activity change, negative = inhibition, hits mostly inhibitors; hit rate 6.9% among 320,000; active means well fitted inhibition curve with a large enough effect; inconclusive means small, poorly fitted or top-dose-only effect, or another doubt; inactive means no such curve, though single readings can be large or run the other way; further: potency means the concentration at half of the fitted maximal effect; on the % scale 0 is the no-effect control and ±100 the full control effect
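Two parasite generations (96 h, 37 C, 5% CO2) of compound exposure in infected erythrocytes (0.05% parasitemia, 2% hematocrit). Luciferase-reporter P. falciparum; decreased luminescence indicates inhibited growth, aimed at apicoplast-acting delayed death.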
SARS PLP yeast = qHTS of Yeast-based Assay for SARS-CoV PLP; Potency, µM (doses to about 32.9 µM), inactives show at the highest dose activity, positive = growth rescue, hits mostly activators; hit rate 0.19% among 330,000; S. cerevisiae expressing SARS-CoV PLpro, growth rescue; further: potency means the concentration at half of the fitted maximal effect; 0% is about no effect; nearly all actives have a fitted effect of over 55% in size
Pf growth 48h = Primary qHTS for delayed death inhibitors of the malarial parasite plastid, 48 hour incubation; P. falciparum luciferase growth in erythrocytes, 48 h; hit rate 5.9% among 310,000; Potency, µM (doses to about 28.7 µM), for inactives: at the top dose activity change, negative = inhibition, hits mostly inhibitors; AID 504832, 2011; active means well fitted inhibition curve with a large enough effect; inconclusive means small, poorly fitted or top-dose-only effect, or another doubt; inactive means no such curve, though single readings can be large or run the other way; further: potency means the concentration at half of the fitted maximal effect; on the % scale 0 is the no-effect control and ±100 the full control effect
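In quantitative HTS format, infected erythrocytes bearing luciferase-reporter parasites were treated for a single generation at 37 C. Luminescence after adding detection reagent served as the growth measure.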
CHX counter = Cycloheximide Counterscreen for Small Molecule Inhibitors of Shiga Toxin | max response, % | cell reporter, cycloheximide protein synthesis inhibition counterscreen | hit rate 12% among 300,000; in the data active means max response mostly above about 13%, no sharp cut-off; inactive means mostly below about 14%; further: read at 38.3 µM for the half of the compounds with a filed dose; 0% is about no effect
Active calls of the source: *; [ ] = remark or other dose. Unless noted, the call rests on the fitted dose curve.

Screening COc1ccc(/C=C2\Sc3ccc(C(=O)NCC4CCCO4)cc3N(C)C2=O)cc1 (configuration not stated) returned NS1 inh 15%, Shiga inhibitor 11, Pf growth 96h inconclusive, SARS PLP yeast -13%, Pf growth 48h inconclusive and CHX counter 12*.
Screening Cc1ccccc1-n1ncc2c1CC(C)(C)CC2NC(=O)c1ccncc1 (configuration not stated) returned NS1 inh -5%, Shiga inhibitor -32, Pf growth 96h 16%, SARS PLP yeast 6%, Pf growth 48h -14% and CHX counter 2.
`Cc1nc2c(c(=O)c3ccccc3n2C)c(=O)n1C1CCCCCC1` gave NS1 inh -5%, Shiga inhibitor 21, Pf growth 96h 38%, SARS PLP yeast 1%, Pf growth 48h -4% and CHX counter 4.
For CCCCCn1nc(C)c(/C=N\NC(=O)c2cc(C)oc2C)c1C the results were NS1 inh -2%, Shiga inhibitor 44*, Pf growth 96h -26%, SARS PLP yeast -10%, Pf growth 48h 13µM* and CHX counter 18*.
`CCc1ccc2oc(-c3cc(N=Cc4cccc(OC)c4O)ccc3O)nc2c1` gave NS1 inh 1%, Shiga inhibitor 104*, SARS PLP yeast -3%, Pf growth 48h -90% and CHX counter 29*.
Screening Cc1sc2ncnc(N(C)Cc3ccco3)c2c1C returned NS1 inh -112%, Shiga inhibitor -4, Pf growth 96h -29%, SARS PLP yeast inconclusive and CHX counter -3.
`O=C(Nc1ccc(C(=O)N2CCCC2)cc1)c1ccccc1F` gave NS1 inh 4%, Shiga inhibitor 66*, SARS PLP yeast -6%, Pf growth 48h 113% and CHX counter 36*.
Screening COCCSc1ccccc1C(=O)N1CCc2ccccc21 returned NS1 inh 8%, Shiga inhibitor -4, Pf growth 96h inconclusive, SARS PLP yeast -9%, Pf growth 48h -18% and CHX counter 8.
Screening O=C(NCCCN1CCCC1=O)C1CCN(S(=O)(=O)c2cccc(Cl)c2Cl)CC1 returned Pf growth 96h inconclusive, SARS PLP yeast 0% and Pf growth 48h inconclusive.
`COc1ccccc1N1CCN(c2ncnc3c2oc2ccccc23)CC1` gave NS1 inh -135%, Shiga inhibitor 27, Pf growth 96h -27%, SARS PLP yeast 0%, Pf growth 48h inconclusive and CHX counter 8.6*.
COc1ccc(C(=O)/C=C/NCc2ccc(F)cc2)cc1OC was read as NS1 inh -4%, Shiga inhibitor 26, Pf growth 96h -9%, SARS PLP yeast -2%, Pf growth 48h -17% and CHX counter 8.
Screening CCc1nnc(NC(=O)c2ccc(F)c(S(=O)(=O)N3CCCCC3)c2)s1 returned NS1 inh 13%, Shiga inhibitor -5, Pf growth 96h 12µM*, SARS PLP yeast -5%, Pf growth 48h 8% and CHX counter -2.
For CCn1cc(C2Nc3ccccc3C(=O)N2O)c(C)n1 (configuration not stated) the results were NS1 inh inconclusive, Shiga inhibitor 44*, Pf growth 96h -13%, SARS PLP yeast -6%, Pf growth 48h 47% and CHX counter 12*.
`Cc1ccc2nc(NC(=O)CSc3nc4ccccc4o3)sc2c1` gave NS1 inh -3%, Shiga inhibitor 26, Pf growth 96h inconclusive, SARS PLP yeast 12% and CHX counter 17.
For COCCCn1c(SCC(=O)Nc2cccc(C)n2)nnc1-c1ccco1 the results were NS1 inh 1%, Shiga inhibitor -2, Pf growth 96h -9%[5.75 µM], SARS PLP yeast 5%, Pf growth 48h -13% and CHX counter -1.
O=C(O)COc1ccc(/C=C2\SC(=Nc3ccccc3)N(c3ccccc3)C2=O)cc1 was read as Shiga inhibitor 17, Pf growth 96h -10%, SARS PLP yeast 0%, Pf growth 48h 0% and CHX counter -2.
N=c1scc(-c2ccccc2)n1/N=C/c1ccco1 was read as NS1 inh 26%, Shiga inhibitor 72*, Pf growth 96h inconclusive, SARS PLP yeast 9%, Pf growth 48h 0% and CHX counter 46*.
`CCOc1ccc(NC(=O)C(CC(=O)O)Cc2ccc(Br)cc2)cc1` (configuration not stated) gave NS1 inh 16%, Shiga inhibitor -7, Pf growth 96h 9.3µM*, SARS PLP yeast 0%, Pf growth 48h 3% and CHX counter -2.
Screening Cc1ccc(S(=O)(=O)N2C(=O)CCC2C(=O)O/N=C(\N)c2ccc([N+](=O)[O-])cc2)cc1 (configuration not stated) returned NS1 inh 2%, Shiga inhibitor 16, Pf growth 96h -2%, SARS PLP yeast -3%, Pf growth 48h 2% and CHX counter -1.
For c1cc(Nc2cccc3nccnc23)c2nccnc2c1 the results were NS1 inh -3%, Shiga inhibitor -9, Pf growth 96h 10%, SARS PLP yeast 0%, Pf growth 48h -11% and CHX counter -2.
Screening Cc1cccc2cc(C#N)c(NCCNS(=O)(=O)c3ccc4c(c3)OCCO4)nc12 returned NS1 inh -34%, Shiga inhibitor -7, Pf growth 96h 5.2µM*, SARS PLP yeast 0%, Pf growth 48h -15% and CHX counter -5.
O=C1CN(C(=O)CSc2nncs2)c2ccccc2N1 was read as Shiga inhibitor -2, Pf growth 96h 11%, SARS PLP yeast 1%, Pf growth 48h -7% and CHX counter -1.
`CC(NC(=O)c1cc2c(cc1Cl)N1CCCCCC1=NS2(=O)=O)c1ccc(S(N)(=O)=O)cc1` (configuration not stated) gave Pf growth 96h -26%, SARS PLP yeast -3% and Pf growth 48h 21%.
For COc1cc(NC(=O)CSc2nnc3c(n2)[nH]c2ccc(S(=O)(=O)NC(C)C)cc23)cc(OC)c1OC the results were Shiga inhibitor 3, Pf growth 96h -27%, SARS PLP yeast -1%, Pf growth 48h 7% and CHX counter 3.
Screening Cc1nc2ccn(Cc3ccccc3)c(=O)c2cc1C(=O)N1CCN(c2ccccc2)CC1 returned NS1 inh 6%, Shiga inhibitor -5, Pf growth 96h 78%, SARS PLP yeast -9%, Pf growth 48h -10% and CHX counter -3.
`Nc1cc(N)nc(SCC(=O)Nc2ccccc2)n1` gave NS1 inh 4%, Shiga inhibitor 12, Pf growth 96h inconclusive, SARS PLP yeast -4%, Pf growth 48h 10% and CHX counter -3.
`Cc1ccc(S(=O)(=O)NC(C(=O)OCC(=O)NC2CCS(=O)(=O)C2)C(C)C)cc1` (configuration not stated) gave NS1 inh -1%, Shiga inhibitor 17, Pf growth 96h 10µM*, SARS PLP yeast 8%, Pf growth 48h 14% and CHX counter -1.
`CCOc1ccc2nc(NC(=O)CSc3ccc(Cl)cc3)sc2c1` gave NS1 inh -1%, Shiga inhibitor 39, SARS PLP yeast -6%, Pf growth 48h inconclusive and CHX counter 18.
